The nature of this assay: probe aLefty2 binding to arrayed compounds – biochemical, biotinylated probe, 635/667 nm fluorescence, primary screen (AID 1094).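 Note: score merges spot fluorescence near 667 nm with spot signal-to-noise ratio.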 Conditions: small-molecule microarray, higher = more signal.
`O=C1C=C[C@@H](O)[C@@H]2[C@@H]3C(=O)N(C4CCCCC4)C(=O)[C@@H]3CC[C@@H]12` returned a composite z-score of -0.0678. Under `C[C@@H]1CC[C@H]2C(=O)OC(Cc3ccccc3)CN2[C@H]1c1ccc(Br)cc1` (stereo partly specified) stands -0.0923; under `O=C1[C@H]2[C@H]3[C@H](O)[C@H](O)CC(=NO[C@@H]4O[C@H](CO)[C@@H](O)[C@H](O)[C@H]4O)[C@H]3CC[C@H]2C(=O)N1c1ccc(F)cc1F`, -0.128. Under `COc1ccc(COC(=O)NN=C2C[C@@H](O)[C@@H](O)[C@@H]3[C@@H]4C(=O)N([C@@H](C)c5ccccc5)C(=O)[C@@H]4CC[C@H]23)cc1` stands 0.484; under `CC(=O)OC[C@H]1O[C@H](CC=NO[C@H](C)c2cn([C@@H]3COC[C@H]3O)nn2)C=C[C@@H]1OC(C)=O`, -0.23.

As to `COc1ccc(O[C@H]2C=C[C@@H](c3ccccc3)O[C@@H]2CO)cc1`, the composite z-score is -0.0603.

Regarding `CCOC(=O)[C@H](Cc1ccccc1)NC(=O)CCC1CC(OC(=O)NCCc2ccc(F)cc2)CC2(CCCC(COC(=O)NCCOc3ccccc3)O2)O1` (stereo partly specified), the composite z-score was -0.0907.

Regarding `O=C1C[C@@H](O)[C@@H](O)[C@@H]2[C@@H]3C(=O)N(C4CCCCC4)C(=O)[C@@H]3CC[C@@H]12`, the composite z-score is -0.137.

With `CC(CCN1CCCCc2nc(C)c(C)cc21)=NO[C@@H](C)c1cc(-c2c(C)cc(C)cc2C)no1`, the composite z-score is -0.126. The figure for `CCOC(=O)[C@H](CC(C)C)NC(=O)CCC1CC(OC(=O)NCc2ccc3c(c2)OCO3)CC2(CCCC(COC(=O)NCCOc3ccccc3)O2)O1` (stereo partly specified) is -0.0928; for `C=CC[C@@H]1C=C[C@H](ON=C(C)CCN2CCCc3nc(C)c(C)cc32)[C@@H](CO)O1` it is 0.475; for `O=C1CCCC=C1C(O)C1CCCCC1` (stereo unspecified) it is -0.0279. Under `CO[C@H]1COC(=O)CC=C[C@H](C)[C@H](OC)COC(=O)[C@@H](C)NC(=O)CC=C[C@@H]1C` stands -0.0122; under `COC(=O)CC=C[C@@H](C)[C@@H](C=NOC[C@@H](C)[C@H](OCc1ccccc1)C(C)C)OC`, -0.215.

In the case of `CC(C)CON=C1C[C@@H](O)[C@@H](O)[C@@H]2[C@@H]3C(=O)N(C(C)(C)C)C(=O)[C@@H]3CC[C@@H]12`, the composite z-score is -0.317. `CC1(C)O[C@H]2OC([C@H](O)CON3C(=O)c4ccccc4C3=O)[C@H](O)[C@H]2O1` (stereo partly specified) registered a composite z-score of -0.0561. The figure for `CCOC(=O)CCN1C(=O)[C@H]2[C@H]3[C@H](O)[C@H](O)CC(=NNC(=O)OCC)[C@H]3CC[C@H]2C1=O` is -0.139; for `CCN(CC)CC(O)CN1CCCCc2nc(C)c(C)cc21` (stereo unspecified) it is -0.343; for `CC(C)=NO[C@@H](C)c1cn([C@H](CO)Cc2ccccc2)nn1` it is -0.127. In turn, `O=C(NN=C1C[C@@H](O)[C@@H](O)[C@@H]2[C@@H]3C(=O)N(Cc4ccccc4)C(=O)[C@@H]3CC[C@H]12)OCc1ccccc1` returned a composite z-score of -0.269. The figure for `CCOC(=O)CCN1C(=O)[C@H]2[C@H]3[C@H](O)[C@H](O)CC(=NOCC=C(C)CCC=C(C)C)[C@H]3CC[C@H]2C1=O` is 0.287; for `CC(=O)OC[C@H]1O[C@@H](ON=C2[C@H]3CCn4c(=O)n(-c5ccccc5)c(=O)n4[C@H]3[C@H](O)[C@@H]3O[C@H]23)[C@H](OC(C)=O)[C@@H](OC(C)=O)[C@@H]1OC(C)=O` it is -0.0409. The figure for `O=C1CCCC=C1C(O)COCc1ccccc1` (stereo unspecified) is -0.212; for `C[C@H]1CC[C@@H](C(=O)O)N[C@@H]1c1cccc(N2CCCC2=O)c1` it is -0.0873; for `COC(=O)[C@H](C)NC(=O)CCC1CC(OC(=O)NCc2ccc3c(c2)OCO3)CC2(CCCC(COC(=O)NCCCN3CCCC3=O)O2)O1` (stereo partly specified) it is -0.155. Under `CC(C)(C)N1C(=O)[C@H]2[C@@H]3C(=CC[C@H]2C1=O)C(=O)[C@H]1O[C@H]1[C@H]3O` stands -0.338; under `CCOC(=O)NN=C1C[C@@H](O)[C@@H](O)[C@@H]2[C@@H]3C(=O)N(C[C@@H]4CCCO4)C(=O)[C@@H]3CC[C@H]12`, -0.179; under `CC(C)=CCCC(C)=CCON=C1C[C@@H](O)[C@@H](O)[C@@H]2[C@@H]3C(=O)N(Cc4ccc5c(c4)OCO5)C(=O)[C@@H]3CC[C@H]12`, -0.166. `CC(=O)OC[C@H]1O[C@H](CC=NOC(C)CN2CCCCc3nc(C)c(C)cc32)C=C[C@@H]1OC(C)=O` (stereo partly specified) came in with a composite z-score of 0.176. The figure for `CCOC(=O)[C@H](Cc1ccccc1)NC(=O)CCC1CC(OC(=O)NCCc2ccc(F)cc2)CC2(CCCC(COC(=O)NCc3cccc(C(F)(F)F)c3)O2)O1` (stereo partly specified) is -0.0008.

The compound `O=C1C=C[C@@H](O)[C@@H]2[C@@H]3C(=O)N(Cc4ccc5c(c4)OCO5)C(=O)[C@@H]3CC[C@@H]12` came in with a composite z-score of -0.116. In turn, `O=C1CCCC=C1C(O)c1ccc([N+](=O)[O-])cc1` (stereo unspecified) showed a composite z-score of -0.114. The figure for `COC(=O)CC=C[C@@H](C)[C@@H](C=NOC(C)CN1CCCCc2nc(C)c(C)cc21)NS(=O)(=O)c1ccc(C)cc1` (stereo partly specified) is 0.0768.

Compound `CC(CCC(=O)OC[C@H]1O[C@H](C#Cc2ccccc2)C=C[C@@H]1Oc1ccc(C)cc1)=NOC(C)CN1CCCc2nc(C)c(C)cc21` (stereo partly specified) returned a composite z-score of -0.0849. Under `CCN1C(=O)[C@H]2[C@H]3[C@H](O)[C@H](O)CC(=NO[C@H](C)c4cn([C@@H]5COC[C@H]5O)nn4)[C@@H]3CC[C@H]2C1=O` stands -0.129. The figure for `COc1ccc(-c2cnnc(CCCn3ccnc3-c3ccccc3)n2)cc1` is -0.125.

These data come from PubChem BioAssay.
